Experimental data: PubChem BioAssay (EPA / NIEHS)
Values joined by “and” are separate entries in the source; they are usually repeats but may differ in a detail not shown here. Equal entries are not always repeated. Records with an inconclusive call do not appear. The source holds several records for some structures; these can differ, active in one and inactive in another. Active and inactive are the calls of the source. Rule for the calls, unless noted: active = hit-call score of the fitted dose curve at least 0.9, where 1 is the maximum; inactive = score below 0.9.

Experiments:
[1] = target: Nuclear receptor subfamily 1 group I member 3 (Homo sapiens) (UniProt Q14994); assay: ATG_CAR_TRANS: Attagene TRANS-FACTORIAL HepG2 Assay for human Constitutive Androstane Receptor (CAR) (AID 2282969; active = hit-call score of the fitted dose curve at least 0.9, where 1 is the maximum;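 note: activators raise reporter mRNA above DMSO so AC50 marks induction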); details: HepG2 Attagene TRANS-FACTORIAL CAR reporter
Chain of Nuclear receptor subfamily 1 group I member 3 (Homo sapiens) (Q14994 whole entry, looked up, the tested form may be a part): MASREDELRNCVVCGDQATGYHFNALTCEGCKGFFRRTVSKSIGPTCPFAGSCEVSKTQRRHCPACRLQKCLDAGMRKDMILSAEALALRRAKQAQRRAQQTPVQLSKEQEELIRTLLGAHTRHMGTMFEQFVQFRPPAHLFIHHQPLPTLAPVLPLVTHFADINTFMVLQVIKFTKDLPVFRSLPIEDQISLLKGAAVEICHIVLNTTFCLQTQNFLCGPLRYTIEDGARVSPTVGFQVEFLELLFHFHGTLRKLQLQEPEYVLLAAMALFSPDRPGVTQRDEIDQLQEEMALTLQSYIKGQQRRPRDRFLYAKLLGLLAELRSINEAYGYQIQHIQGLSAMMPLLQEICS
Procedure, shortened: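 HepG2 cells transiently transfected with multiplexed GAL4-UAS reporter units expressing chimeric NR-Gal4 proteins; compound exposure 24 h. Reporter mRNA measured by RT-PCR, 6-FAM labelling, HpaI digestion and capillary electrophoresis; gain-of-signal fitted against DMSO baseline.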

[2] = CCTE_Harrill_HTTr_Viability_MCF7: CCTE's 6-hour Cell Viability Assessment for the High-Throughput Transcriptomics (HTTr) Platform, in MCF-7 cells cultured in DMEM + 10% fetal bovine serum, Harrill Lab (AID 2284010)
Procedure, shortened: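 Membrane integrity was scored by high-content imaging of propidium iodide dye exclusion after a 6 h exposure across an eight-point dilution series. Data were fitted bidirectionally relative to DMSO as negative control and baseline.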

[3] = CCTE_Harrill_HTTr_Apoptosis_MCF7: CCTE's 6-hour Apoptosis Assessment for the High-Throughput Transcriptomics (HTTr) Platform, in MCF-7 cells cultured in DMEM + 10% fetal bovine serum, Harrill Lab (AID 2284011)
Procedure, shortened: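 Cells are dosed with test chemicals at eight concentrations and imaged 6 hours later for caspase-3/7 activity using a green fluorogenic detection reagent. Activity is fitted in both directions against DMSO controls.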

[4] = BSK_3C_TissueFactor: BioMAP Diversity Plus: 3C Assay for Tissue Factor Biomarker Activity (AID 2282997); details: BioMAP 3C HUVEC, tissue factor biomarker readout; actives raise or lower the signal
Procedure, shortened: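 Values derive from bidirectional curve fitting against DMSO of Tissue Factor ELISA signals, taken 24 h after dosing primary human umbilical vein endothelial cells.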

[5] = BSK_3C_VCAM1: BioMAP Diversity Plus: 3C Assay for Vascular cell adhesion molecule 1 (VCAM1) Biomarker Activity (AID 2282999); details: BioMAP 3C HUVEC, VCAM1 ELISA, cytokine-stimulated; actives raise or lower the signal
Procedure, shortened: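 Human umbilical vein endothelial cells were dosed with compound for 24 h, after which cell-surface VCAM-1 was quantified by ELISA. Bidirectional curve fitting used DMSO as negative control and activity baseline.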

[6] = BSK_3C_Proliferation: Cell Proliferation Assessment in the BioMAP Diversity Plus: 3C Assay (AID 2283006); details: primary human endothelial cells (HUVEC);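 for AC50: potency may reflect either rise or fall in cell number versus DMSO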
Procedure, shortened: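 Human umbilical vein endothelial cells were grown sub-confluent and exposed to chemical for 48 h, then fixed with 10% TCA and stained with 0.1% sulforhodamine B; absorbance at 560 nm gave relative cell number, fitted bidirectionally against DMSO baseline.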

[7] = read-out: E-selectin (Homo sapiens) (UniProt P16581); assay: BSK_3C_Eselectin: BioMAP Diversity Plus: 3C Assay for Eselectin Biomarker Activity (AID 2283015); details: primary human endothelial cells (HUVEC); actives raise or lower the signal
Procedure, shortened: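 Human vascular endothelium from umbilical vein is exposed to test chemicals for 24 h. E-selectin levels are read by ELISA and compared with DMSO controls.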

[8] = read-out: Interleukin-1 alpha (IL1a), IL1A (gene 3552); assay: BSK_BE3C_IL1a: BioMAP Diversity Plus: BE3C Assay for Interleukin-1 alpha (IL1a) Biomarker Activity (AID 2283016); details: primary human bronchial epithelial cells; actives raise or lower the signal
Procedure, shortened: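 Human primary bronchial epithelial cells (BE3C system) were dosed with compound and IL-1a measured by ELISA 24 h later. Activity was fitted bidirectionally against DMSO baseline; cytotoxicity was tracked in parallel cultures by SRB total-protein staining.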

[9] = read-out: Human Leukocyte Antigen - DR isotype (HLADR), HLA-DRA (gene 3122); assay: BSK_3C_HLADR: BioMAP Diversity Plus: 3C Assay for Human Leukocyte Antigen - DR isotype (HLADR) Biomarker Activity (AID 2283019); details: primary human endothelial cells (HUVEC); actives raise or lower the signal
Procedure, shortened: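 Endothelial cells from human umbilical vein are treated with test chemical; after 24 h, HLA-DR levels are measured by ELISA. Data are fitted in both directions using DMSO as the baseline.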

[10] = read-out: Urokinase-type plasminogen activator receptor (uPAR), PLAUR (gene 5329); assay: BSK_4H_uPAR: BioMAP Diversity Plus: 4H Assay for Urokinase-type plasminogen activator receptor (uPAR) Biomarker Activity (AID 2283030); details: primary human endothelial cells (HUVEC); actives raise or lower the signal
Procedure, shortened: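 Chemicals are dosed onto human vascular endothelial primary cells (umbilical vein). After 24 h, uPAR is read by ELISA. Gain or loss of signal is fitted relative to DMSO.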

[11] = read-out: Plasminogen activator inhibitor-1 (PAI1), SERPINE1 (gene 5054); assay: BSK_BE3C_PAI1: BioMAP Diversity Plus: BE3C Assay for Plasminogen activator inhibitor-1 (PAI1) Biomarker Activity (AID 2283037); details: primary human bronchial epithelial cells; actives raise or lower the signal
Procedure, shortened: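 Human primary bronchial epithelial cells were exposed to chemical for 24 h, then PAI-1 was quantified by ELISA. Activity was fitted bidirectionally relative to the DMSO negative control baseline.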

[12] = read-out: Human Leukocyte Antigen - DR isotype (HLADR), HLA-DRA (gene 3122); assay: BSK_CASM3C_HLADR: BioMAP Diversity Plus: CASM3C Assay for Human Leukocyte Antigen - DR isotype (HLADR) Biomarker Activity (AID 2283043); details: primary human coronary artery smooth muscle cells; actives raise or lower the signal;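 note: cell-surface HLA-DR protein level quantified by ELISA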
[13] = read-out: Thrombomodulin, THBD (gene 7056); assay: BSK_CASM3C_Thrombomodulin: BioMAP Diversity Plus: CASM3C Assay for Thrombomodulin Biomarker Activity (AID 2283051); details: primary human coronary artery smooth muscle cells; actives raise or lower the signal;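 note: thrombomodulin protein level measured by ELISA 24 h after dosing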
[14] = read-out: Vascular cell adhesion molecule 1 (VCAM1), VCAM1 (gene 7412); assay: BSK_CASM3C_VCAM1: BioMAP Diversity Plus: CASM3C Assay for Vascular cell adhesion molecule 1 (VCAM1) Biomarker Activity (AID 2283055); details: primary human coronary artery smooth muscle cells; actives raise or lower the signal;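 note: VCAM-1 protein level quantified by ELISA on the cells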
[15] = read-out: TIMP metallopeptidase inhibitor 2 (TIMP2), TIMP2 (gene 7077); assay: BSK_KF3CT_TIMP2: BioMAP Diversity Plus: KF3CT Assay for TIMP metallopeptidase inhibitor 2 (TIMP2) Biomarker Activity (AID 2283071); details: primary human keratinocytes with fibroblasts; actives raise or lower the signal
Procedure, shortened: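 Human primary keratinocyte/foreskin fibroblast co-culture dosed with chemical and sampled at 24 h. TIMP-2 levels quantified by ELISA; bidirectional fitting against DMSO negative control as baseline.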

[16] = read-out: Interleukin-1 alpha (IL1a), IL1A (gene 3552); assay: BSK_LPS_IL1a: BioMAP Diversity Plus: LPS Assay for Interleukin-1 alpha (IL1a) Biomarker Activity (AID 2283080); details: primary human HUVEC with PBMC; actives raise or lower the signal
Procedure, shortened: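 Measured: IL-1 alpha via ELISA at 24 h in LPS-activated human umbilical vein endothelium–PBMC co-culture. Baseline: DMSO, bidirectional fitting.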

[17] = BSK_LPS_PGE2: BioMAP Diversity Plus: LPS Assay for Prostaglandin E2 (PGE2) Biomarker Activity (AID 2283082); details: primary human HUVEC with PBMC; actives raise or lower the signal;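 for AC50: secreted prostaglandin E2 measured by ELISA in LPS-stimulated co-culture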
Procedure, shortened: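 HUVEC plus PBMC co-culture stimulated with LPS; secreted PGE2 quantified by ELISA 24 h after chemical dosing. Activity fitted bidirectionally against DMSO as negative control and baseline; parallel SRB total-protein staining served as cytotoxicity check.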

[18] = read-out: CD38, CD38 (gene 952); assay: BSK_SAg_CD38: BioMAP Diversity Plus: SAg Assay for CD38 Biomarker Activity (AID 2283087); details: primary human HUVEC with PBMC; actives raise or lower the signal
Procedure, shortened: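 Fluorescence ELISA of cell-surface CD38 served as the read-out, with either increase or decrease fitted against DMSO controls. Cells were a human umbilical vein endothelium plus PBMC co-culture under SEB/TSST-1 stimulation, measured 24 h after dosing.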

[19] = read-out: CD69, CD69 (gene 969); assay: BSK_SAg_CD69: BioMAP Diversity Plus: SAg Assay for CD69 Biomarker Activity (AID 2283089); details: primary human HUVEC with PBMC; actives raise or lower the signal;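 for AC50: cell surface CD69 protein quantified by ELISA with fluorescence detection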
Procedure, shortened: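 Endothelial/PBMC co-culture; chemical added; 24 h incubation; CD69 ELISA with fluorescence detection; bidirectional fit vs DMSO.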

[20] = read-out: E-selectin (Homo sapiens) (UniProt P16581); assay: BSK_SAg_Eselectin: BioMAP Diversity Plus: SAg Assay for Eselectin Biomarker Activity (AID 2283091); details: primary human HUVEC with PBMC; actives raise or lower the signal
Procedure, shortened: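 Primary human endothelial cells and peripheral blood mononuclear cells were co-cultured and exposed to chemical for 24 hours. E-selectin levels were then quantified by ELISA, with bidirectional curve fitting normalised to DMSO controls.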

Measured: AC50

Chain of E-selectin (Homo sapiens) (P16581 whole entry, looked up): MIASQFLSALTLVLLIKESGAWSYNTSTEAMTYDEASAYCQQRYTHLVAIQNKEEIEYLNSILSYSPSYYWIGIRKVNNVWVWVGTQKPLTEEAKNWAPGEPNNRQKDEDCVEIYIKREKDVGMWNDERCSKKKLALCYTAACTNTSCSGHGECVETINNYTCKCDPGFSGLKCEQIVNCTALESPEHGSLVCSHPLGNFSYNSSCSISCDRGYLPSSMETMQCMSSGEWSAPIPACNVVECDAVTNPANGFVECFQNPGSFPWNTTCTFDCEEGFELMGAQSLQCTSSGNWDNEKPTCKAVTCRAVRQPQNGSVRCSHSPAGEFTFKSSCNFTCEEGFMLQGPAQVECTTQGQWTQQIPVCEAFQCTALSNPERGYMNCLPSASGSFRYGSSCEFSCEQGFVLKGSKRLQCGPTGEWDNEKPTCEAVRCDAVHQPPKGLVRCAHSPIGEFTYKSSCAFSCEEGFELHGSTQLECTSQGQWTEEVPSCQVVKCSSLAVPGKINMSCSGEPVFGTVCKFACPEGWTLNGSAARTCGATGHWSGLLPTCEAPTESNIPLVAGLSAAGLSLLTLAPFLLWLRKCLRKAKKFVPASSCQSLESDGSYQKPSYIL

c1ccc(P(c2ccccc2)c2ccccc2)cc1
inactive: [1]

C[N+](C)(C)CC(=O)O
inactive: [2] | [3]

N#CCCCCC#N
not listed: [1]
inactive: all other assays above

CC(C)COP(=O)(OCC(C)C)OCC(C)C
not listed: [1] | [2] | [3]
inactive: all other assays above

CCOP(=O)(OCC)OCC
inactive: [1]

Nc1ccccc1C(=O)OCCc1ccccc1
inactive: [1]

Oc1ccc(C2(c3ccc(O)cc3)c3ccccc3-c3ccccc32)cc1
inactive: [16] | [17]
active: [4] 12.7 µM and 12.5 µM | [5] 15.6 µM and 14 µM | [6] 6.04 µM and 6.12 µM | [7] 18.1 µM and 23.5 µM | [8] 5.35 µM and 5.31 µM | [9] 9.06 µM and 7.06 µM | [10] 16.5 µM and 14.4 µM | [11] 5.27 µM and 5.31 µM | [12] 3.97 µM and 2.88 µM | [13] 1.93 µM and 20 µM | [14] 3.97 µM | [15] 5.37 µM and 5.43 µM | [16] 32.7 µM | [17] 11.8 µM | [18] 8.99 µM and 9.75 µM | [19] 10.6 µM and 9.45 µM | [20] 10.2 µM and 7.86 µM

N#CCCCl
inactive: [1]

CC(=O)c1cc2c(cc1C)C(C)(C)C(C)CC2(C)C (stereo not drawn)
inactive: [2] | [3]
